For one compound, residual activity results are on record in ChEMBL document CHEMBL2218924, “A broad activity screen in support of a chemogenomic map for kinase signalling research and drug discovery” (Biochem J, 2013).

The structures appear in SMILES notation.

Experiment [1] concerns the target T1, Serine/threonine-protein kinase TBK1 (Homo sapiens) (UniProt Q9UHD2).
T1 sequence (whole entry): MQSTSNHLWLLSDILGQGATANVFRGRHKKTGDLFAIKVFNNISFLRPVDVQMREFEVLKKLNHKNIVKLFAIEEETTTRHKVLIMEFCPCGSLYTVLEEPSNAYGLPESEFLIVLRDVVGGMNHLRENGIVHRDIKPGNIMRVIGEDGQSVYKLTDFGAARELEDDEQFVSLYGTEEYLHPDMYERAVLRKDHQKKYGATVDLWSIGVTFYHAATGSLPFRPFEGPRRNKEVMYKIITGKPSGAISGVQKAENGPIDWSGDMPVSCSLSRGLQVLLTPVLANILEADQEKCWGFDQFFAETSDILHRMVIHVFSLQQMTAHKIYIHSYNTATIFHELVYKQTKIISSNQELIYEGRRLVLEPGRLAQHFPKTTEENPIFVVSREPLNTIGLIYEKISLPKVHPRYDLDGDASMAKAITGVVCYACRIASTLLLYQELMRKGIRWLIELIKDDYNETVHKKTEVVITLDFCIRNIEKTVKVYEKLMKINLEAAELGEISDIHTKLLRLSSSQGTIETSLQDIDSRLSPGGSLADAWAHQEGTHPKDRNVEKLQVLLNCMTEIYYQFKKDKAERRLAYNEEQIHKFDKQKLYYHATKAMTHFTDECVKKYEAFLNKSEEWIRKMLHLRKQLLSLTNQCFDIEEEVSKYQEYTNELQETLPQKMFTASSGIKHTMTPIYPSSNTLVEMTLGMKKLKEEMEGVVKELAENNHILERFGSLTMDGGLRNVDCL
Conditions: at 1 µM.

Experiment [2] has as its target T1, Serine/threonine-protein kinase TBK1 (Homo sapiens). Particulars: at 10 µM.
In experiment [3] the target is T2, TGF-beta receptor type-1 (Homo sapiens) (UniProt P36897).
T2 sequence (whole entry): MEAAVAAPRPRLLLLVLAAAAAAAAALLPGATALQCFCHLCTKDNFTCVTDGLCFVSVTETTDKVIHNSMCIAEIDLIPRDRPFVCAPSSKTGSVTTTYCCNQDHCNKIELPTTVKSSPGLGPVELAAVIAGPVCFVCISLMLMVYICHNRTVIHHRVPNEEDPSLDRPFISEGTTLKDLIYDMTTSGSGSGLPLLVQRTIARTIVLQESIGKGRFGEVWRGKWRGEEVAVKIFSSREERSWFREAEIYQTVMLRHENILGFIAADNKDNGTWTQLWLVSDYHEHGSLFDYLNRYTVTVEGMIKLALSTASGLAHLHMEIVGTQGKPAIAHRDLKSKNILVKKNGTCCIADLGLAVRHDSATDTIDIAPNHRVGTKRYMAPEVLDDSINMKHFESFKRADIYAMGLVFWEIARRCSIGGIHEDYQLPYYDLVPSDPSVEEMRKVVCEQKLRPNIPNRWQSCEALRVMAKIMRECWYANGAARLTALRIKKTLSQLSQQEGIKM
Particulars: at 1 µM.

In experiment [4] the target is Insulin-like growth factor 1 receptor (Homo sapiens) (UniProt P08069). Conditions: at 10 µM.
Experiment [5] concerns the target T3, Inhibitor of nuclear factor kappa-B kinase subunit alpha (Homo sapiens) (UniProt O15111).
T3 sequence (whole entry): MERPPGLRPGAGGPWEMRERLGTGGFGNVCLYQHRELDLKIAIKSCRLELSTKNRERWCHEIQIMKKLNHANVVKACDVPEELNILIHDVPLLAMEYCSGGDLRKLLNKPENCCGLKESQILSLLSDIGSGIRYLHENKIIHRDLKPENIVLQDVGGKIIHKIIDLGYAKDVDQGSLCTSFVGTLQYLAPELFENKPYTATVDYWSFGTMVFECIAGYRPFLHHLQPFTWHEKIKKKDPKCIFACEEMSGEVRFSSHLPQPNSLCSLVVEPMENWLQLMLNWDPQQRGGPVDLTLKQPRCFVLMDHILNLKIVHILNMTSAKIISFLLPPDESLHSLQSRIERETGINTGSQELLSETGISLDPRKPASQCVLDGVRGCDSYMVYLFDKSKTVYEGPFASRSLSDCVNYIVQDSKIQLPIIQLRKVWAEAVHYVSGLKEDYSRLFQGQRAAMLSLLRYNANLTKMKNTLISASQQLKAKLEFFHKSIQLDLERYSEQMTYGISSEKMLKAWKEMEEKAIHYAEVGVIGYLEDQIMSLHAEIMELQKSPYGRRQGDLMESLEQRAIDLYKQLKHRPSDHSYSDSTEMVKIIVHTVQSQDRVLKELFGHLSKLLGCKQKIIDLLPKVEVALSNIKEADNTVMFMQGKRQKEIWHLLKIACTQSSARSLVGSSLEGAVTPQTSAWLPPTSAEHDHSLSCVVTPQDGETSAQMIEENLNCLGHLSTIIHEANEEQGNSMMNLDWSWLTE
Conditions: at 1 µM.

Experiment [6] has as its target T3, Inhibitor of nuclear factor kappa-B kinase subunit alpha (Homo sapiens). Conditions: at 10 µM.
Experiment [7] concerns the target T4, Inhibitor of nuclear factor kappa-B kinase subunit beta (Homo sapiens) (UniProt O14920).
T4 sequence (whole entry): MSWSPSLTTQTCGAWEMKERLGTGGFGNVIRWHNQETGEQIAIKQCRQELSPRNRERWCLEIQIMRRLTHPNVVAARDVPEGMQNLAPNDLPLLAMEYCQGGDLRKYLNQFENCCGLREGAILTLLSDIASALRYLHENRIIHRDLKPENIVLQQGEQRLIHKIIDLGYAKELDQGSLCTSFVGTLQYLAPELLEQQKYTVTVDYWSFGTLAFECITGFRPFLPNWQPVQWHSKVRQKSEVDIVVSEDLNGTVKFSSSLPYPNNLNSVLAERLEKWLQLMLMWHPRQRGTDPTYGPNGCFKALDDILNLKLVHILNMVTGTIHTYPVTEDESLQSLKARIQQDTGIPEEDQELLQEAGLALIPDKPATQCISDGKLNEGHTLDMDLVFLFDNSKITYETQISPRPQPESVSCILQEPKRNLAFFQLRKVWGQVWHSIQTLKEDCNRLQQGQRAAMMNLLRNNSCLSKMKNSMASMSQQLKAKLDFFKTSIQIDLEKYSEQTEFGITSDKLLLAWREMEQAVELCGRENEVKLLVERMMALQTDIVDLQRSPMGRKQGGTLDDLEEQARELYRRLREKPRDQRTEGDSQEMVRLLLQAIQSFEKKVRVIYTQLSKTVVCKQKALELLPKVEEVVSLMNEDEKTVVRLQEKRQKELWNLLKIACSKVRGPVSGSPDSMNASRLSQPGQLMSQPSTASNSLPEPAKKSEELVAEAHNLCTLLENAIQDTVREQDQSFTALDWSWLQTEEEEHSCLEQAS
Conditions: at 1 µM.

The target of experiment [8] is T4, Inhibitor of nuclear factor kappa-B kinase subunit beta (Homo sapiens). Particulars: at 10 µM.

Insulin-like growth factor 1 receptor (Homo sapiens), sequence (P08069 31-736 limits assumed): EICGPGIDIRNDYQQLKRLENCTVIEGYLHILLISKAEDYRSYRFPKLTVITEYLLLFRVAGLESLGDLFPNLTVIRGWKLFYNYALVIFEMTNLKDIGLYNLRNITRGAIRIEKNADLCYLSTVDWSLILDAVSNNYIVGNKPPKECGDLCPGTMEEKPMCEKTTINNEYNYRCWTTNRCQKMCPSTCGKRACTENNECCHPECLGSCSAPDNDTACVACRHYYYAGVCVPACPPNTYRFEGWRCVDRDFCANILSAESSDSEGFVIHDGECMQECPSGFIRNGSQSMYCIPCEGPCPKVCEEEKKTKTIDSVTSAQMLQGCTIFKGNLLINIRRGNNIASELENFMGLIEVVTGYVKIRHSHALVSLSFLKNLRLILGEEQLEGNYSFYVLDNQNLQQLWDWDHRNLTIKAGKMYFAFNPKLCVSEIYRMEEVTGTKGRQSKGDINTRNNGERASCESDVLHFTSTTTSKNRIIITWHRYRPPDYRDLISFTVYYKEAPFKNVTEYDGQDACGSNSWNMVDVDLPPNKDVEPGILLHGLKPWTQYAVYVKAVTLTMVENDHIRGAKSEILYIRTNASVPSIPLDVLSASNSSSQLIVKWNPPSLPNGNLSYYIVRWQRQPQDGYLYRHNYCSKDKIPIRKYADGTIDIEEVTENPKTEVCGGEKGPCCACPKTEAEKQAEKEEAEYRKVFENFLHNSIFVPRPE
Insulin-like growth factor 1 receptor (Homo sapiens), sequence (P08069 741-1367 limits assumed): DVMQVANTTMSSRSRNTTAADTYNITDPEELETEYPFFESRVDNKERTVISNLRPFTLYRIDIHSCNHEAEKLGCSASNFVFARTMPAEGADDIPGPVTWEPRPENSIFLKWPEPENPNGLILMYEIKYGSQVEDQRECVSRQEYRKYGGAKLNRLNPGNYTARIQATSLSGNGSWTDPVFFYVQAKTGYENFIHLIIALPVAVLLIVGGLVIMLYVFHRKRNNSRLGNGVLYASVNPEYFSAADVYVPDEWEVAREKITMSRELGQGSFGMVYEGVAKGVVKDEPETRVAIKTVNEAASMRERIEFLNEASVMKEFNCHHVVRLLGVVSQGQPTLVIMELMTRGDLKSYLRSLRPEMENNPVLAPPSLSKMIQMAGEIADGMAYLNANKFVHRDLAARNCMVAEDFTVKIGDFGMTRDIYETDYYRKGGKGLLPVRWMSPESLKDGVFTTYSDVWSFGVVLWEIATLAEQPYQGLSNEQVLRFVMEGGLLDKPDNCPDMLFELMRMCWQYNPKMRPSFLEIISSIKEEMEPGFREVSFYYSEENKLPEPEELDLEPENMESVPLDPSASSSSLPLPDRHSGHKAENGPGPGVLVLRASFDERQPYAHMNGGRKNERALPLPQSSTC

As to `COc1cc2ncnc(Nc3ccc(NC(=O)c4ccccc4)cc3)c2cc1OC`, the residual activity in experiment [1] stood at 96%; in experiment [2] it was 75%; in experiment [3], 98%; in experiment [4], 103%; in experiment [5], 102%; in experiment [6] it was 96%. Also, the residual activity in experiment [7] came to 109%; in experiment [8] it was 106%.

What is called residual activity is the signal under treatment as a percentage of the control signal.
